Experimental findings from PubChem BioAssay are described below.

Unmarked numbers belong to inactive results. For some of these results: Measured potencies and affinities stand elsewhere. Active and inactive are the calls of the source. Unless noted, the rule behind the calls is not given here.

The inhibition is the change of the read-out against control, counted positive when it falls.

Assay [1] is described as follows: antimalarial activity against Dd2 strain (AID 2302;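 active = growth inhibition above 50% at the single 2 µM test dose, taken to imply half-maximal potency below 2 µM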;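 note: 0% = DMSO untreated growth and 100% = chloroquine plus artemisinin killed control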). The note with it: P. falciparum Dd2 in RBCs, LDH growth readout, 72 h; at 2 µM; hits give high values.
Assay [2] can be described thus: HepG2 cytotoxicity, primary screen, cytotoxicity control for P. falciparum antimalarial project, cell-based, ATP luminescence (AID 2303;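 active = inhibition above 50%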;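 note: 0% = DMSO wells and 100% = digitonin-killed cells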). The note with it: HepG2 viability, 24-48 h, at 10 µM, hits give high values.
Assay [3] deals with L-lactate dehydrogenase (Plasmodium falciparum (isolate CDC / Honduras)) (UniProt Q27743). Put plainly: PfLDH activity inhibition – cell lysate, 3D7 strain, counter-screen for P. falciparum growth inhibition project (AID 2304).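 Note: 0% = vehicle and 100% = reference inhibitor.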 The note with it: P. falciparum 3D7 crude extract, LDH APAD/NBT absorbance; at 2 µM; hits give high values. Background: Counterscreens check selectivity or assay interference.
Sequence of L-lactate dehydrogenase (Plasmodium falciparum (isolate CDC / Honduras)) (Q27743 whole entry, looked up): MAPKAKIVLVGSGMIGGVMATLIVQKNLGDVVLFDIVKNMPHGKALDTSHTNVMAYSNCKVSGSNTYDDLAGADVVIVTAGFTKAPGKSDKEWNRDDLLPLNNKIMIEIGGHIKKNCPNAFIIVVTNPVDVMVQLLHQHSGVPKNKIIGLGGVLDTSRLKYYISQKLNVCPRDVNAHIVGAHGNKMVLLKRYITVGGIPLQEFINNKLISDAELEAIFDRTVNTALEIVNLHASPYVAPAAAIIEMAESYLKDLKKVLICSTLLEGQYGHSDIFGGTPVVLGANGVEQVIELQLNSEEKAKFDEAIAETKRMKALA

The nature of assay [4]: inhibition of 3D7 malaria parasite growth – strain 3D7 (AID 2306).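 Note: 0% = DMSO wells and 100% = chloroquine plus artemisinin control wells.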 The settings on record: P. falciparum 3D7 erythrocytic growth, LDH absorbance, 72 h; at 2 µM; hits give high values.
For assay [5], the target named is Calcium-dependent protein kinase 1 (Plasmodium falciparum (isolate 3D7)) (UniProt P62344). Put plainly: PfCDPK1 kinase inhibitors, biochemical, TCAMS library (AID 1159585; cut-off not given, nearly all actives have IC50 up to about 0.98 µM;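 note: inhibitors leave more ATP so luminescence rises with inhibition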). The note with it: recombinant PfCDPK1, Kinase-Glo ATP depletion luminescence. In general terms: In Kinase-Glo more light means more ATP remaining.
Sequence of Calcium-dependent protein kinase 1 (Plasmodium falciparum (isolate 3D7)) (P62344 whole entry, looked up): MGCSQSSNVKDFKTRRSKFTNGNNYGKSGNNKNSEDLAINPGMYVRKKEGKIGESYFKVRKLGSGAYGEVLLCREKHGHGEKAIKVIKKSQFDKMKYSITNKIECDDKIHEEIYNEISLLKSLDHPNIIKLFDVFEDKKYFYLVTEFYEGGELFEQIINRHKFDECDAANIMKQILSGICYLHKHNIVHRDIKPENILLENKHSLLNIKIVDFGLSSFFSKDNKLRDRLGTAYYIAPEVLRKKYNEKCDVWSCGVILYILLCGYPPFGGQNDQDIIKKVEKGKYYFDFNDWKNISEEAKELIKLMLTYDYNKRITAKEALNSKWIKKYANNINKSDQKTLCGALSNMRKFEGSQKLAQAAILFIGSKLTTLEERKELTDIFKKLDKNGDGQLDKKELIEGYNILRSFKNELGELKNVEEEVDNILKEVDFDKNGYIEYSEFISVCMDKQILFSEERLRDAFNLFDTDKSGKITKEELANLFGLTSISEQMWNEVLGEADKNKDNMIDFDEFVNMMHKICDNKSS
Assay [6] deals with Plasmodium falciparum protein kinase 6 (PK6, PF3D7_1337100) (UniProt Q8IDW1). Put plainly: PfPK6 kinase inhibitors, biochemical, TCAMS library (AID 1159586). The note with it: recombinant PfPK6, Kinase-Glo ATP depletion luminescence.
Sequence of Plasmodium falciparum protein kinase 6 (PK6, PF3D7_1337100) (Q8IDW1 1-305): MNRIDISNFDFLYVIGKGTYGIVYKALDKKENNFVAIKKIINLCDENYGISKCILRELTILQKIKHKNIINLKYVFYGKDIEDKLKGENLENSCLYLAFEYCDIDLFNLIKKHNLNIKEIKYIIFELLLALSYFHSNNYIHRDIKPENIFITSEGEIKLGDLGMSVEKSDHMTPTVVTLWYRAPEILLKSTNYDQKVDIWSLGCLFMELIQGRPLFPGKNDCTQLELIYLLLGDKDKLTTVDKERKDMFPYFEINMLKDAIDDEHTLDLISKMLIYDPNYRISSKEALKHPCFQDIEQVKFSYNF
Assay [7] concerns the target Protein kinase 7 (PK7), Plasmodium falciparum 3D7 (PF3D7_0213400) (UniProt Q7YTF7). Put plainly: inhibition of Plasmodium PK7 catalytic activity – biochemical, TCAMS antimalarial set, Kinase-Glo luminescence (AID 1159587). The note with it: recombinant PfPK7, Kinase-Glo ATP depletion luminescence.
For assay [8], the target named is Calcium-dependent protein kinase 4 (Plasmodium falciparum (isolate 3D7)) (UniProt Q8IBS5). Put plainly: PfCDPK4 kinase inhibitors, biochemical, TCAMS library (AID 1159588; cut-off not given, nearly all actives have IC50 up to about 0.91 µM). The settings on record: recombinant PfCDPK4, Kinase-Glo ATP depletion luminescence.
Sequence of Calcium-dependent protein kinase 4 (Plasmodium falciparum (isolate 3D7)) (Q8IBS5 whole entry, looked up): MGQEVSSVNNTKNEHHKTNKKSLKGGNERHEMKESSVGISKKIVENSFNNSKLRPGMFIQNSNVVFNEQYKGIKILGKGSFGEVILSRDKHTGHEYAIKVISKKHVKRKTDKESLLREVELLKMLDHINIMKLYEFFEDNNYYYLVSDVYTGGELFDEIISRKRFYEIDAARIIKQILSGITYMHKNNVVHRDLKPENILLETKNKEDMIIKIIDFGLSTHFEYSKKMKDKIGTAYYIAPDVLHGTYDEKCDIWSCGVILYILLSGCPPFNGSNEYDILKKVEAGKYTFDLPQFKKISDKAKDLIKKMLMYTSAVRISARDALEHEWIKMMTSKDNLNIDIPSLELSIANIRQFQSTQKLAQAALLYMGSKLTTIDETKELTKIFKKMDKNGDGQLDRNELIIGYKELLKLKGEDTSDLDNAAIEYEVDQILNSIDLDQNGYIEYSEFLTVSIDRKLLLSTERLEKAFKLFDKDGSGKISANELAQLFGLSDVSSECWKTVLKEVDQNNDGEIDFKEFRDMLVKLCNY

Sequence of Protein kinase 7 (PK7), Plasmodium falciparum 3D7 (PF3D7_0213400) (Q7YTF7 1-343): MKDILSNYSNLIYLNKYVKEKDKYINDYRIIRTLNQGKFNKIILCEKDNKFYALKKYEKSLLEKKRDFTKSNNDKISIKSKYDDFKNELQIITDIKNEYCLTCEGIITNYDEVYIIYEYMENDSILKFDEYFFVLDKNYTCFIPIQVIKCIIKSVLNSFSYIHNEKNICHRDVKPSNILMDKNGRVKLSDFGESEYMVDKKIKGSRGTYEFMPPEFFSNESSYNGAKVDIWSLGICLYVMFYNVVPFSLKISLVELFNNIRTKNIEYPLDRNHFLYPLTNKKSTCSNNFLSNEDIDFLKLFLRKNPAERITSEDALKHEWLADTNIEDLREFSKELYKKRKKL

Regarding `COc1ccc2ccc(F)c(CC(=O)N3CCOC(CNCc4cccc(-c5ccc(F)cc5)n4)C3)c2n1` (stereo not given), the results for the growth inhibition in assay [1] and in assay [4] were 1% and 92% (active), respectively. Besides, the results for the inhibition in assay [2] and in assay [3] were 5% and 6%, respectively. Besides, the result in assay [5], in assay [6], in assay [7] and in assay [8] was inactive.
Regarding `C(=NNc1ccnc2ccccc12)c1ccncc1`, the growth inhibition in assay [1] was 27%; in assay [4], 95% (active). In addition, the inhibition in assay [2] was 7%; in assay [3], -2%. Also, the result in assay [5], in assay [6], in assay [7] and in assay [8] was inactive.
Take `NC1=NC(CCc2ccccc2)N(c2ccccc2)C(N)=N1` (stereo not given): the growth inhibition in assay [1] is 15%; in assay [4], 94% (active). The inhibition in assay [2] was 1%; in assay [3] it was -9%. Also, the result in assay [5], in assay [6], in assay [7] and in assay [8] was inactive.
On to `Cc1nc2ccccc2n1C1C[C@H]2CC[C@@H](C1)N2CCCC1(c2ccccc2)CCN(C(=O)OCc2ccccc2)CC1` (stereo not given in full), for which the figures for the growth inhibition in assay [1] and in assay [4] were 29% and 90% (active), respectively. Further, the inhibition in assay [2] is 46%; in assay [3] it was -4%. Moreover, the outcome in assay [5], in assay [6], in assay [7] and in assay [8] was inactive.
For `O=C1CCCN1CCCNCc1ccc(-c2cccc(-c3nc4ccc(F)cc4[nH]3)c2)cc1`, the growth inhibition was 8% in assay [1] and 101% (active) in assay [4]. The figures for the inhibition in assay [2] and in assay [3] were 12% and -1%, respectively. The outcome in assay [5], in assay [6], in assay [7] and in assay [8] was inactive.
In the case of `Oc1ccccc1CN[C@@H]1CCCC[C@H]1NCc1ccccc1O`, the growth inhibition in assay [1] was 66% (active); in assay [4], 96% (active). The inhibition in assay [2] was 53% (active); in assay [3], 2%. Moreover, the result in assay [5], in assay [6], in assay [7] and in assay [8] was inactive.
Consider `Cc1cccc2[nH]c(-c3cccc(-c4cccc(NC(=O)C(C)CN5CCN(C)CC5)c4)c3)nc12` (stereo not given), for which the growth inhibition in assay [1] and in assay [4] was 99% (active) each time. For the same molecule, the values for the inhibition in assay [2] and in assay [3] were 17% and 1%, respectively. The outcome in assay [5], in assay [6], in assay [7] and in assay [8] was inactive.
For the molecule `CCCCCCN(CCCCCC)CCCCNc1c2ccc(Cl)cc2nc2ccc(OC)cc12`, the growth inhibition in assay [1] is 94% (active); in assay [4] it was 100% (active). Further, the inhibition in assay [2] is 65% (active); in assay [3], 1%. Further, the outcome in assay [5], in assay [6], in assay [7] and in assay [8] was inactive.
In the case of `O=C(NCCCN(Cc1ccc(F)cc1)c1ccccn1)C(c1cc2ccccc2o1)N1CCN(C(c2ccccc2)c2ccccc2)CC1` (stereo not given), the growth inhibition in assay [1] was 53% (active); in assay [4] it was 97% (active). Besides, the inhibition in assay [2] was 14%; in assay [3], 1%. Further, the outcome in assay [5], in assay [6], in assay [7] and in assay [8] was inactive.
For `Cc1cc(NN=Cc2ccc(F)cc2)c2ccc(C(F)(F)F)cc2n1`, the growth inhibition in assay [1] was 24%; in assay [4] it was 95% (active). Besides, the values for the inhibition in assay [2] and in assay [3] were 4% and -2%, respectively. Further, the result in assay [5], in assay [6], in assay [7] and in assay [8] was inactive.
Take `CN(Cc1ccc(NC(=O)NC2CCN(C(=O)/C=C/c3ccc(Cl)c(Cl)c3)CC2)cc1)C1CCOCC1`: the growth inhibition in assay [1] is 14%; in assay [4], 96% (active). Besides, the inhibition in assay [2] was 9%; in assay [3], 5%. The outcome in assay [5], in assay [6], in assay [7] and in assay [8] was inactive.
For `O=C(Nc1cccc(C(F)(F)F)c1)Nc1cc(F)c(F)cc1Cl`, the growth inhibition was 98% (active) in assay [1] and 83% (active) in assay [4]. The inhibition in assay [2] was -1%; in assay [3], 5%. The result in assay [5], in assay [6], in assay [7] and in assay [8] was inactive.
Take `O=[N+]([O-])c1ccc(NC(=NCCOc2ccccc2)Nc2ccccc2Br)c(O)c1`: the growth inhibition in assay [1] is 70% (active); in assay [4], 88% (active). Moreover, the inhibition was 6% in assay [2] and -9% in assay [3]. For the same molecule, the result in assay [5], in assay [6], in assay [7] and in assay [8] was inactive.
Take `CS(=O)(=O)N1CC2(CCN(CCC(NC(=O)/C=C/c3ccccc3)c3ccc(Cl)c(Cl)c3)CC2)c2ccccc21` (stereo not given): the growth inhibition in assay [1] was 55% (active); in assay [4], 97% (active). Further, the inhibition in assay [2] was 18%; in assay [3], 2%. Also, the result in assay [5], in assay [6], in assay [7] and in assay [8] was inactive.
As for `O=C(Nc1ccc(CN2CCOCC2)cc1)c1ccc(-c2ccc(Cl)cc2)o1`, the growth inhibition in assay [1] was 11%; in assay [4] it was 98% (active). The inhibition in assay [2] is 22%; in assay [3], -6%. The result in assay [5], in assay [6], in assay [7] and in assay [8] was inactive.
Regarding `CNC(=O)c1ccc2nc(C3CC3)n(CC3CCN(S(=O)(=O)c4cccc(Cl)c4)CC3)c2c1`, the growth inhibition in assay [1] and in assay [4] was 100% (active) in each case. In addition, the inhibition in assay [2] is -6%; in assay [3], 3%. In addition, the outcome in assay [5], in assay [6], in assay [7] and in assay [8] was inactive.
As for `O=C(NC1CC1)c1cnc(N2CCN(Cc3c(F)cccc3Cl)CC2)c(Cl)c1`, the growth inhibition in assay [1] and in assay [4] was 93% (active) throughout. In addition, the inhibition is 0% in assay [2] and -2% in assay [3]. For the same molecule, the result in assay [5], in assay [6], in assay [7] and in assay [8] was inactive.
As to `CCCCNC(=O)C(C)NC(=O)c1ccc(O)c(-c2ccc(Cl)c(Cl)c2)c1` (stereo not given), the growth inhibition in assay [1] was 8%; in assay [4], 98% (active). The inhibition is -5% in assay [2] and 2% in assay [3]. Also, the outcome in assay [5], in assay [6], in assay [7] and in assay [8] was inactive.
Consider `Nc1ccnc(N2CCC(CCOc3cc(C(F)(F)F)nc4c(C(F)(F)F)cccc34)CC2)c1`, for which the growth inhibition in assay [1] is 17%; in assay [4] it was 98% (active). The figures for the inhibition in assay [2] and in assay [3] were 35% and -1%, respectively. Also, the result in assay [5], in assay [6], in assay [7] and in assay [8] was inactive.
In the case of `O=C1COc2ccc(S(=O)(=O)N3CCC[C@@H]3CCN3CCC(c4c[nH]c5cnccc45)CC3)cc2N1`, the growth inhibition in assay [1] is 6%; in assay [4], 101% (active). Moreover, the figures for the inhibition in assay [2] and in assay [3] were -8% and 1%, respectively. For the same molecule, the outcome in assay [5], in assay [6], in assay [7] and in assay [8] was inactive.
